Data taken from PubChem BioAssay AID2100 (National Center for Advancing Translational Sciences (NCATS), 2009).
Hit rate of the full screen: of about 300,000 compounds, about 1,200 (0.4%) were called active. Another 3% or so got no clear call; they are omitted. Calls follow the shape of the dose curve; as a rule, active = well fitted inhibition curve with a large enough effect; inconclusive = small, poorly fitted or top-dose-only effect, or another doubt; inactive = no such curve, though single readings can be large or run the other way. For the sample, actives were picked, then their nearest neighbours and some compounds at random.

Each compound was assayed against Lysosomal alpha-glucosidase (Homo sapiens) (UniProt P10253) (assay: qHTS Assay for Inhibitors and Activators of Human alpha-Glucosidase Cleavage of Glycogen). Details: recombinant GAA, glycogen substrate, Amplex Red glucose oxidase fluorescence; series mostly up to 76.3 µM; activity change, negative = inhibition: at the top concentration.
Description: NIH Chemical Genomics Center [NCGC] NIH Molecular Libraries Probe Production Centers Network [MLPCN] MLPCN Grant: R03 MH084841-01 Assay Submitter (PI): Wei Zheng NCGC Assay Overview: Alpha-glucosidase is responsible for the hydrolysis of terminal, non-reducing 1,4-linked alpha-D-glucose residues, which releases alpha-D-glucose. It is a lysosomal hydrolase that is required for the degradation of a small percentage (1-3%) of cellular glycogen in humans. Deficiency of this enzyme results in glycogen-storage disease type II (GSDII), also referred to as Pompe disease, an autosomal recessive disorder. Structurally normal glycogen is accumulated in the lysosomes and cytoplasm in affected patients, primarily in muscle tissues. Excessive glycogen storage within lysosomes may interrupt normal functioning of other organelles and leads to cellular injury. In turn, this leads to enlargement and dysfunction of the entire organ involved (eg: cardiomyopathy and muscle weakness). It has been reported that the improper folding and trafficking of alpha-glucosidase resulting from genetic mutations may account for a significant number of Pompe patients. […] We optimized this alpha-glucosidase assay in 1536-well plate format for identification of novel small molecule inhibitors or activators with structures other than the sugar analogs in order to develop new pharmacological chaperones. Previous assays of alpha-Glucosidase have utilized a non-natural fluorescent substrate to probe enzyme activity. The present assay measures enzyme activity on glycogen using a coupled-assay system to glucose oxidase.
NCGC Assay Protocol Summary: This is an enzyme assay using glycogen from bovine liver (Sigma catalog #: G0885) as the substrate and recombinant human alpha-glucosidase as the enzyme preparation. Upon hydrolysis of the substrate, the glucose product can be detected using the Amplex Red Glucose Oxidase Assay Kit (Invitrogen catalog #: A22189). The product of this reaction can be read with a fluorescence plate reader with an excitation at 573 nm and an emission at 610 nm. Data were normalized to the controls for basal activity (without enzyme) and 100% activity (with enzyme). The AC50 values were determined from concentration-response data modeled with the standard Hill equation. Assay buffer for enzyme reaction: 50 mM citric acid (titrated with potassium phosphate to pH 5.0), 0.01% Tween-20 (pH 5.0 is an optimal condition for this enzyme assay) Assay buffer for Amplex Red reaction: Tris-HCl, pH 7.5 1536-well assay protocol for the alpha-glucosidase assay: (1) Add 2 ul/well alpha-glucosidase enzyme solution (4 nM final) (2) Add 23 nL compounds in DMSO solution. The final titration was 0.7 nM to 77 uM. (3) Add 1 ul of glycogen substrate solution (30 ug) (4) Incubate at 37 C for 40 min (5) Add 2 ul tris-HCl buffer with Amplex Red reagents (6) Incubate 45 min at room temperature. (7) Detect the assay plate in a ViewLux plate reader (PerkinElmer) with Ex=573 nm and Em=610nm. Keywords: Alpha-glucosidase, Pompe Disease, pharmacological chaperone, chaperone therapy, high throughput screening, alpha-glucosidase inhibitor, MLSMR, MLSCN, NIH Roadmap, qHTS and NCGC
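Also: the screen sought inhibitors and activators.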
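For activity change, negative = inhibition in this document: 0% = full enzyme reaction and -100% = no-enzyme basal signal.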
Potency is read from the fitted curve at half-maximal effect.

SMILES | activity change, negative = inhibition | Potency
O=C(Nc1ccc2nc(SCC(=O)N3CCCc4ccccc43)sc2c1)c1ccc(Cl)cc1 | -2.34% (inactive) | –
CCN1C(=O)c2cccc3c(S(=O)(=O)Nc4ccccc4O)ccc1c23 | -4.12% [at 76.4 µM] (inactive) | –
Cc1ccc(/C=N/NC(=O)CSc2nc3ccccc3o2)cc1 | -4.49% [at 76.4 µM] (inactive) | –
Cc1ccc(-c2cc(N)n(Cc3cccc(Cl)c3)n2)cc1 | -10.6% (inactive) | –
O=C1CC(=O)Nc2cc(S(=O)(=O)N3CCN(c4cccc(C(F)(F)F)c4)CC3)ccc2N1 | -10.2% [at 76.4 µM] (inactive) | –
CCC(C)NC(=O)C1c2ccccc2Oc2ccccc21 (configuration not stated) | 19.6% [at 76.4 µM] (inactive) | –
CCN(CC)S(=O)(=O)c1cc([N+](=O)[O-])ccc1N=Nc1c(O)n(C)c2ccccc12 | -1.84% [at 76.4 µM] (inactive) | –
Cc1cc(C)n2nc(C(=O)Oc3ccc4c(c3)OCO4)nc2n1 | – | 12.5 µM (active)
Cc1nnc(NCc2ccccc2)c2c1nnn2Cc1ccc(F)cc1 | -8.32% (inactive) | –
COC(=O)c1cc(NC(=O)c2ccco2)ccc1N1CCOCC1 | 10.8% [at 76.4 µM] (inactive) | –
COc1ccccc1CNC(=O)CCn1c(=O)c2ccccc2n(CC(=O)Nc2cccc(Cl)c2)c1=O | -11.3% (inactive) | –
Cc1cc(NC(=O)C2CCC(CNS(=O)(=O)c3ccc(Br)s3)CC2)ccc1Br (configuration not stated) | -16.1% (inactive) | –
O=[N+]([O-])c1ccc(N(CCO)Cc2ccccc2)c([N+](=O)[O-])c1 | – | 10 µM (active)
COc1ccc(-c2csc(Nc3ccc(O)cc3)n2)cc1 | – | 11.2 µM (active)
CCOc1ccc(C2CC(=O)c3c([nH]c(C(=O)OCc4ccccc4)c3C)C2)cc1 (configuration not stated) | 8.54% (inactive) | –
CCC(C)(C)NC(=O)C1c2ccccc2Oc2ccccc21 | -10.9% [at 76.4 µM] (inactive) | –
COc1c(O)cc2oc(-c3ccc(O)c(O)c3)cc(=O)c2c1O | – | 10 µM (active)
COC(=O)c1cc(S(=O)(=O)N2CCN(c3cc(Cl)ccc3C)CC2)c[nH]1 | 5.27% (inactive) | –
CC(=O)c1ccc(NC(=O)Nc2ccc([N+](=O)[O-])cc2C)cc1 | 3.84% [at 76.4 µM] (inactive) | –
CCN(CC)S(=O)(=O)c1ccc(N2CCOCC2)c(C(=O)O)c1 | 1.48% [at 76.4 µM] (inactive) | –
CCOc1ccc(N2CC(C)Cn3c2nc2c3c(=O)n(Cc3c(F)cccc3Cl)c(=O)n2C)cc1 (configuration not stated) | 8.54% (inactive) | –
COc1ccc(CNC(=O)COCc2cc(-c3cccs3)on2)cc1OC | 16% (inactive) | –
Oc1ccccc1-c1nc2ccc(Cl)cn2c1Nc1ccc2c(c1)OCCO2 | 8.37% (inactive) | –
COc1ccc(NC(=O)c2sc(N)nc2-c2ccccc2)cc1 | 3.8% [at 76.4 µM] (inactive) | –
COc1ccc2c(c1)C(C)=CC(C)(C)N2C(=O)CNCc1ccc2c(c1)OCO2 | -16.1% [at 76.4 µM] (inactive) | –
O=[N+]([O-])c1cc(-c2nc(-c3ccccc3)no2)ccc1NCc1ccco1 | -4.02% (inactive) | –

SMILES | activity change, negative = inhibition | Potency
Cc1ccc(Nc2ccccc2N)cc1 | – | 50.1 µM (active)
O=C(CSC1=Nc2ccccc2C2=NC(CC(=O)NCc3ccco3)C(=O)N12)NCc1ccco1 (configuration not stated) | -6.09% [at 76.4 µM] (inactive) | –
Cc1ccc(C)n1-c1nnc(N2CCC(C(=O)NCc3ccc(F)cc3)CC2)s1 | 5.06% (inactive) | –
Cc1cccc(C(=O)NCCc2nc3ccccc3n2Cc2ccccc2Cl)c1 | -12% (inactive) | –
O=C(Nc1cc(N2CCOCC2)ncn1)NC1(C(F)(F)F)Oc2ccc(Cl)cc2O1 (configuration not stated) | – | 11.1 µM (active)
COc1ccc2c(c1)C(C)=CC(C)(C)N2C(=O)Nc1ccccc1 | – | 35.5 µM (active)
COc1ccc(-c2csc(Cc3nc(O)cs3)n2)cc1 | -14.2% [at 76.4 µM] (inactive) | –
NS(=O)(=O)c1ccc(Nc2nc(-c3ccccc3)cs2)cc1 | 15.4% [at 76.4 µM] (inactive) | –
Cc1cccc2nc(-c3ccc(Cl)s3)c(Nc3ccc4c(c3)OCCO4)n12 | – | 7.94 µM (active)
COc1ccccc1C(=O)NCCn1cc(SCc2ccccc2Cl)c2ccccc21 | 2.94% (inactive) | –
O=[N+]([O-])c1ccc(N/N=C/c2ccccc2)cc1 | -6.86% [at 76.4 µM] (inactive) | –
CCN(C(=O)CSc1nnc(C)n2c1cc1occc12)c1ccccc1 | -18.8% (inactive) | –
CCCOc1ccc(N/C=C/C(=O)C(C)(C)C)cc1 | – | 31.6 µM (active)
Nc1ccc(Nc2ccccc2)cc1 | -24.5% [at 76.4 µM] (inactive) | –
Cc1cccc(OCC(=O)N(Cc2ccc(C(C)C)cc2)Cc2ccco2)c1C | 9.65% (inactive) | –
O=C(Nc1ccc2nc(SCCOc3ccccc3)sc2c1)c1ccco1 | -5.61% (inactive) | –
CC1=CC(C)(C)N(C(=O)CSc2nnc(-c3ccccc3)o2)c2ccc(C)cc21 | -4.74% [at 76.4 µM] (inactive) | –
Cc1ccc2nc(C)cc(N/N=C/c3ccc(F)cc3)c2c1 | -2.53% [at 76.4 µM] (inactive) | –
CCc1ccc(C(=O)CC2(O)C(=O)N(CCc3ccccc3)c3ccc(Br)cc32)cc1 (configuration not stated) | -5.36% (inactive) | –
Cc1ccc(CCNC(=O)C2CCN(c3nnc(-n4cccc4CNc4ccc(C)cc4)s3)CC2)cc1 | -6.93% (inactive) | –
CCOC(=O)C(=CNNc1ccsc1C(=O)OC)C(=O)OCC | – | 14 µM (active)
CCOC(=O)c1c(NC(=O)/C(C#N)=C/c2ccccc2)sc2c1CCC2 | 0.505% (inactive) | –
Cc1ccc(NC(=O)c2nc(S(=O)(=O)Cc3cccc(C)c3)ncc2Cl)cc1 | 9.9% (inactive) | –
Cc1cccc(NC(=O)c2cc3c(C)nn(-c4ccccc4)c3s2)c1 | -2.14% (inactive) | –
CCc1ccc(NC(=O)N2CCN(c3ccccc3)CC2)cc1 | -8.22% [at 76.4 µM] (inactive) | –
Cc1nc2nc(NCc3cccc(Br)c3)[nH]n2c(=O)c1Cc1ccccc1 | 6.3% (inactive) | –
